Test results taken from PubChem BioAssay AID504339 (National Center for Advancing Translational Sciences (NCATS), 2011).
Out of some 390,000 compounds screened, about 17,000 (4.4%) were called active. Roughly 8% stayed inconclusive and do not appear here. Calls come from the whole dose curve; as a rule, active = well fitted inhibition curve with a large enough effect; inconclusive = small, poorly fitted or top-dose-only effect; inactive = no such curve, though single readings can be large or run the other way. What follows is part of a selection rich in actives, with near analogues and random picks from the rest.

These compounds were tested against Lysine-specific demethylase 4A (Homo sapiens) (UniProt O75164) (assay: qHTS Assay for Inhibitors of JMJD2A-Tudor Domain). Details: AlphaScreen JMJD2A-Tudor / H3K4me3 peptide binding; series mostly up to 114 µM; activity change, negative = inhibition: at the top concentration.
% is set by controls: 0 for no effect and ±100 for the full control effect; potency is the fitted concentration of half-maximal effect.
Note: nearly all actives have a fitted effect of over 50% in size.

Chain of Lysine-specific demethylase 4A (Homo sapiens) (O75164 whole entry, looked up, the tested form may be a part): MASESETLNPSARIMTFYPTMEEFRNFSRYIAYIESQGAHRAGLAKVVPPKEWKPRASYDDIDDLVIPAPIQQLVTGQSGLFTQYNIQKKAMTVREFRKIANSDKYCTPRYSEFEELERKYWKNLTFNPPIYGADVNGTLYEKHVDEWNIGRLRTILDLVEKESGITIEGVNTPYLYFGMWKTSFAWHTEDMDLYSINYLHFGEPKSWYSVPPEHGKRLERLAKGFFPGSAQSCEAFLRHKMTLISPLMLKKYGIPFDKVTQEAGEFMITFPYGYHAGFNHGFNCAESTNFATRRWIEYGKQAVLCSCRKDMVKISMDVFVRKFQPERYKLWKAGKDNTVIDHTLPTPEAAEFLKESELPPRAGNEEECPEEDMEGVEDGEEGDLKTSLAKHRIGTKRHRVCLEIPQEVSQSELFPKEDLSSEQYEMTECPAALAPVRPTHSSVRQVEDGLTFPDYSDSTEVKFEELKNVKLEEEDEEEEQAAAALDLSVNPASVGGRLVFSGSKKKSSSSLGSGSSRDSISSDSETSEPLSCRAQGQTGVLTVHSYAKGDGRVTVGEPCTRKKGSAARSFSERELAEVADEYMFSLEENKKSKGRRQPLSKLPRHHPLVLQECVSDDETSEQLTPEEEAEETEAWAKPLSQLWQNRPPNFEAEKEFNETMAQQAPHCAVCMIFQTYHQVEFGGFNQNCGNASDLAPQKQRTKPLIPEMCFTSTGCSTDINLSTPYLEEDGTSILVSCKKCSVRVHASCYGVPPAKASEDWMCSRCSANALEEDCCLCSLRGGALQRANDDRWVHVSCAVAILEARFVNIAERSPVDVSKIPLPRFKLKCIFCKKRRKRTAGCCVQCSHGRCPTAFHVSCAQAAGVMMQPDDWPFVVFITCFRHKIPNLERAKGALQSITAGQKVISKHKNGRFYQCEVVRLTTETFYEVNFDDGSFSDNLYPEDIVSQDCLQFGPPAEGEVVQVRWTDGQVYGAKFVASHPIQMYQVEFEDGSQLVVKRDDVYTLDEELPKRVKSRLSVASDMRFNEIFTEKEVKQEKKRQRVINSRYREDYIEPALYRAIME

Potency, inactive:
CCN(CC)CCNC(=O)CN1N=C(c2ccc(OC)cc2)CCC1=O, CC1CCc2noc(NC(=O)c3ccc([N+](=O)[O-])cc3)c2C1 (configuration not stated)

Potency, active:
COc1ccc(Br)cc1/C=N/Nc1ccc(S(=O)(=O)Nc2ccccc2C(=O)O)cc1[N+](=O)[O-] 17.8 µM, O=S(=O)(NCC(c1ccccc1)N1CCc2ccccc21)c1ccccc1 (configuration not stated) 22.4 µM, COc1c(O)ccc2c1CN1CCc3cc4c(cc3C1C2)OCO4 (configuration not stated) 44.7 µM, CCN(CC)c1ccc(/C=N/Nc2nc(C)cc(C)n2)c(O)c1 50.1 µM, CC1CN(CCOc2ccccc2[N+](=O)[O-])CC(C)O1 (configuration not stated) 22.4 µM, CN(C)c1ccc(C(CNC(=O)c2ccc(F)cc2)c2c[nH]c3ccccc23)cc1 (configuration not stated) 25.1 µM, O=C(NNc1ccccn1)c1ccc(Cl)nc1 4.47 µM, CCS(=O)(=O)C1=NSC2=NC(=O)/C(=C\c3ccc(OS(=O)(=O)c4ccccc4)cc3)C(=N)N21 44.7 µM, COC(=O)C1=C(C)N(c2ccc(Br)cc2)C(=O)/C1=C\c1ccco1 17.8 µM, C[C@@H](NC(=O)c1nc[nH]c1C(=O)N1CCN(C(=O)OC(C)(C)C)CC1)c1ccccc1 79.4 µM, O=C(CCc1[nH]c2ccccc2c1Sc1ccccc1)N(CCO)CCO 79.4 µM, Cn1c(SCc2nc3ccccc3s2)nnc1-c1ccc2c(c1)OCO2 31.6 µM, Cc1ccc(Nc2ccccc2N)cc1 44.7 µM, Cc1ccc(NC(=S)N(CCCN2CCCC2)Cc2cccn2Cc2ccc(Cl)cc2)cc1 50.1 µM, COc1ccc(Nc2cc(C(=O)NCCCN(C)c3ccccc3)c3ccccc3n2)c(OC)c1 15.8 µM, CCn1c(SCC(=O)Nc2nc(C)cs2)nnc1C(C)NC(=O)c1ccccc1 (configuration not stated) 79.4 µM, CC(N=Cc1nc(-c2ccccc2)oc1O)c1ccccc1 (configuration not stated) 79.4 µM, Cc1ccc(N2CCN(c3ccc(C)cc3)C2c2ccccn2)cc1 25.1 µM, Cc1ccccc1Nc1nc(N)nc(CN2CCN(c3ccccn3)CC2)n1 56.2 µM, CCOc1ccccc1OCCCNCc1ccccc1 5.01 µM, Cc1c(CN2CCC(CO)(CCOc3ccccc3)CC2)[nH]c2ccc(Cl)cc12 50.1 µM

Activity change, negative = inhibition, inactive:
Cc1ccc(S(=O)(=O)c2cn(Cc3ccccc3)c3cc(N4CCCC4)c(F)cc3c2=O)c(C)c1 -7.92%, Cc1c(CNC2CCCCC2)c(C(=O)O)c(C)n1Cc1cccc(Cl)c1 -17.4%, CCOC(=O)c1[nH]c(C)c(CCC(=O)N2CCN(c3ccccc3)CC2)c1C -26.9%, Cc1ccccc1NC(=S)N(CCCN1CCOCC1)Cc1cccs1 -11.6%, CCOc1ccccc1CNC(=O)c1cnc2c(-c3ccc(OCC)c(OCC)c3)c(C)nn2c1C -20%, COc1cccc(Cn2c(CNS(=O)(=O)c3ccc(Cl)s3)nc3cccnc32)c1 -25.2%, Cc1cc(NC(=O)CSc2nnc(-c3ccco3)n2N)no1 -18.8%, N#Cc1c(-c2ccccc2)c(-c2ccccc2)n[nH]c1=O -7.47%, O=C(OCN1C(=O)c2ccccc2C1=O)/C(=C\c1ccco1)NC(=O)c1ccccc1 -32.4%, CCOC(=O)c1c(C)n(S(=O)(=O)c2ccc(C)cc2C)c2ccc(NS(=O)(=O)c3ccc(C)cc3C)cc12 -31%, O=C(c1ccco1)N(Cc1cccs1)c1ccc(O)cc1 -7.69% [at 57.1 µM], Cc1cccc(NC(=O)CSC(N)=O)c1C -8.89%, O=C(NCc1ccc2c(c1)OCO2)C12CC3CC(CC(C3)C1)C2 -2.7%, CCOC(=O)C1CCCN(C(=O)c2ccc3c(c2)sc2nc(-c4ccc(CC)cc4)cn23)C1 (configuration not stated) -4.28%, Cc1ccc(S(=O)(=O)NCC(=O)N2CCN(c3ccccn3)CC2)cc1 -6.57%, CCOc1ccc(CNC(=O)CCc2c(C)nn(-c3ccc(N4CCCCC4)nn3)c2C)cc1 -24%, COc1cc(C)c(S(=O)(=O)N2CCOCC2)c(C)c1C 0%, COc1ccccc1C(=O)NCCn1cc(SCc2ccccc2Cl)c2ccccc21 -8.21%, CCCCNC(=O)Cn1c(SCc2cccc(Cl)c2)nc2ccncc21 -1.54% [at 57.1 µM], COc1cccc(NC(=O)CN(C)C(=O)/C=C/c2cn(-c3ccccc3)nc2-c2cccs2)c1 -21.9%, CC(Oc1ccccc1[N+](=O)[O-])C(=O)N/N=C/c1ccoc1 (configuration not stated) -15.2%, O=S(=O)(c1ccc(Br)cc1)c1nnn2c1nc(NC1CCCCCC1)c1sccc12 -9.52%, CCn1cc(C(=O)NCc2ccc(C)cc2)c(=O)c2cc(S(=O)(=O)N3CCc4ccccc4C3)ccc21 -23%, CC(C)(C)c1ccc(CN2C(=O)c3ccccc3S2(=O)=O)cc1 39.4%, CCOC(=O)c1c(NC(=O)CSc2nnc(CN3CCOCC3)n2C)sc2c1CCCC2 -10.3%, O=C(Cn1ncn2nc(-c3cccs3)cc2c1=O)NCc1cccc(Br)c1 0%, Cc1ccc(-n2ccc(=O)c(C(=O)O)n2)cc1 -20.1%, CC(=O)c1c(C)n(-c2ccc(C)cc2)c2ccc(O)cc12 -2.04%, COc1ccc(-c2cc(-c3nc(-c4cc(OC)c(OC)c(OC)c4)no3)[nH]n2)c(OC)c1 -24%, CCOc1ccc(C2C(C(=O)Nc3ccc(Cl)cc3)=C(C)Nc3nc(C(F)(F)F)nn32)cc1 (configuration not stated) -9.21%, CCOC(=O)C(NC(C)=O)C(=O)Nc1ccc(OC)cc1 (configuration not stated) -15.2%, Cc1[nH]n(-c2ccccc2)c(=O)c1CCOC(=O)c1ccc(C(F)(F)F)cc1 -10.1%, O=c1cc(-c2ccccc2)n2c(SCc3ccccc3)nnc2[nH]1 -11.4%, Cc1ccc(C(=O)Nc2ccc(C)c(S(=O)(=O)N(C)C)c2)s1 -9.67%, O=C(Nc1ccc(F)cc1F)c1ccc2c(=O)n3c(nc2c1)CCCCC3 -4.44%, CC(c1ccco1)N(C(=O)Nc1ccccc1)C1CCCCC1 (configuration not stated) -15.1%, CCc1cnc2c(c1SCC(=O)N1CCC(C)CC1)c(=O)n(C)c(=O)n2C -9.42%, Cc1ccc(-n2c(=O)c3cccnc3n2CC(=O)Nc2ccccc2C(F)(F)F)cc1C 23.7%, COc1ccc2c(c1)c(N1CCCC1=O)c(C(=O)Nc1ccccc1C(F)(F)F)n2C -2.07%, COc1ccc(C(=O)Nc2ccc(-n3nncc3-c3ccccc3)cc2)cc1OC -34.3%, C#CC(C)(CC)NC(=O)Cn1nnc(-c2ccc(OCc3c(F)cccc3Cl)cc2)n1 (configuration not stated) -20.5%, COc1ccc(NC(=O)c2sc3nc(-c4cc5cccc(OC)c5oc4=O)[nH]c(=O)c3c2C)cc1 -15.1%, COc1ccccc1CNC(=O)NCc1noc2ccc(C)cc12 7.33%, CCc1ccc(NC(=O)CN2C(=O)C(c3ccccc3)=NC23CCCCCC3)cc1 -9.73%, CC(=O)c1sc(N/N=C/c2ccc(C(C)C)cc2)nc1C 4.81%, N#C/C(=C/c1ccc(N2CCOCC2)o1)C(=O)N1CCOCC1 -31.8%, C[n+]1ccccc1C1CCCC/C1=N\Nc1ccc([N+](=O)[O-])cc1[N+](=O)[O-] (configuration not stated) -2.07%, COc1ccc(-c2csc(-c3c(N)c(C(=O)c4ccc(OC)c(OC)c4)n4ccccc34)n2)cc1 -19.1%, CCc1ccc(S(=O)(=O)c2nnn3c2nc(NCc2ccccc2OC)c2cc(Cl)ccc23)cc1 2.18%, COc1ccccc1Cc1nc2ccccc2nc1SCC(=O)N1CCCc2ccccc21 -10.7%, CC(=O)N1CCCc2cc(S(=O)(=O)Nc3ccc(Cl)cc3F)ccc21 -28.7%, COc1ccc(-c2cc(C(=O)Nc3sc4c(c3C(N)=O)CCCC4)no2)cc1 -10.6%, Cc1nn(C(C)C(=O)NCCc2ccccc2)c(=O)c2c1sc1ccccc12 (configuration not stated) -21.9%, O=C(CCC1CCCN(C(=O)Cc2ccc(F)cc2)C1)N1CCN(c2ccccn2)CC1 (configuration not stated) 2.46%, Cc1ccc(-n2c3nc(=O)[nH]c(=O)c-3cc3c(Cl)cccc32)cc1 -12.4%, CCc1ccc(CNCc2c(C(=O)O)n(Cc3ccc(F)cc3Cl)c3cc(OC)ccc23)cc1 -18.7%, CC(C)N1CCc2c(sc(NC(=O)Cc3ccccc3)c2C#N)C1 -12.7%, COc1cccc(-n2ccn(CC(=O)NCc3ccc(C)cc3)c(=O)c2=O)c1 -11.2%, CCc1nn(CC(=O)Nc2cc(C)cc(C)c2)c(=O)c2cc3sccc3n12 -14.9%, O=C(CSc1nc2c(c(=O)[nH]1)CN(Cc1ccc(F)cc1)CC2)Nc1ccccc1Cl -12.3%, CC(C)(C)n1nnnc1C(c1ccccc1F)N1CCN(C(=O)c2ccco2)CC1 (configuration not stated) 6.92%, CCOc1cccc(-c2nnc(SCC(=O)NC3CC3)n2C)c1 -3.03%, Cc1cccc(N2CCN(C(=O)c3cccc(S(=O)(=O)N4CCc5ccccc5C4)c3)CC2C)c1 (configuration not stated) -19.5%, CCOc1cc(C2C(C(=O)Nc3ccc(OC)cc3)=C(C)Nc3nc(SC)nn32)ccc1O (configuration not stated) -9.9%, O=C(CN1CCN(c2ccc(F)cc2)CC1)Nc1cccc(C(F)(F)F)c1 -25.8%, CCOC(=O)c1nnn2c3ccccc3c(=O)n(C)c12 -7.58%, Cc1cc(C)c2oc(C(=O)Nc3c(C(=O)Nc4ccccc4)oc4ccccc34)cc(=O)c2c1 -6.25%, CC(C)CCN(C(=O)Nc1ccc(Cl)c(Cl)c1)C(C)c1cccs1 (configuration not stated) -10.7%, CCCOc1ccc(C2C(C(=O)c3ccc(C)o3)=C(O)C(=O)N2CCCn2ccnc2)cc1 (configuration not stated) -17.6% [at 11.4 µM], Cc1ccc(-c2nnc(SCc3ccccc3C)o2)cc1 150%, CCCCCCCCCOC1OC(CO)C(O)C(O)C1NC(C)=O (configuration not stated) -7.22%, COc1ccc(Cn2ccn(Cc3cccc(OC)c3)c(=O)c2=O)cc1 -12.8%, COc1cc(OC)cc(C(=O)Nc2c(C(=O)Nc3ccc(F)cc3)oc3ccccc23)c1 -2.65%, Cc1ccc(CCNC(=O)c2ccc(CNS(=O)(=O)c3ccc(C)cc3)cc2)cc1 -9.48%, Cc1ccc(O)c(NC(=O)CCS(=O)(=O)c2nc(-c3ccc4c(c3)OCO4)cc(C(F)(F)F)n2)c1 -25.6%, Cc1c(NC(=S)Nc2ccccc2)c(=O)n(-c2ccccc2)n1C 6.69%, Nn1c(SCC(=O)Nc2nccs2)nnc1-c1ccco1 -21.4%, CCCc1nn2c(=O)cc(COC(=O)c3ccc(NC(=O)C(C)Oc4ccccc4)cc3)nc2s1 (configuration not stated) -12.6%, CCOc1ccc2nc(N3CCC(C(=O)Nc4cc(C)ccc4C)CC3)sc2c1 8.36%
